Assay outcomes: PubChem BioAssay, several laboratories
Only some compounds are listed: those with a hit (about 0.51% of all), similar ones and a draw of the others.
phage Ecoli inh: E. coli growth loss with phage present; growth absorbance; inhibition, % at 11.9 µM; actives 0.26% (n = 360,000); AID 651602; in the data active means inhibition above about 11%
Tat transport: E. coli Tat transport inhibition; E. coli MC4100 TorA-mCherry Tat export, fluorescence; inhibition, % at 10 µM; actives 0.036% (n = 340,000);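 active means mean replicate inhibition at least 50% and at least half of replicates individually reaching 50%; inconclusive means only one of the two criteria met; inactive means neither criterion met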;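 further: exported cargo escapes ClpAP degradation while cytoplasmic cargo is degraded and loses fluorescence; 0% = median of neutral control wells and 100% = median of NaSCN control wells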
AddAB inh: less growth of phage-infected E. coli with AddAB | actives 0.29% (n = 330,000) | inhibition, % at 11.9 µM | E. coli expressing H. pylori AddAB, absorbance growth; in the data active means inhibition above about 12%;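 further: 0% = vehicle wells of infected cells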
E coli growth-1: counter-screen for AddAB inhibitors: E. coli growth inhibition; inhibition, % at 11.9 µM; actives 0.27% (n = 330,000); E. coli V3065 growth, OD600 absorbance, 18 h; AID 449728;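 active means inhibition above the campaign's mean inhibition across all tested compounds plus 3 SD, cut at about 9.9% in these data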;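 further: uninfected addAB+ strain grown without phage in ampicillin broth; 0% = DMSO wells and 100% = ciprofloxacin 0.95 µg/ml wells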
E coli growth-2: E. coli growth inhibition; AID 1053175; Escherichia coli growth, OD600, 23 h; active compounds read low; OD600 absorbance (test concentration not listed); actives 0.21% (n = 330,000);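 active means OD600 absorbance below the run mean of sample wells minus 3.6 SD, in any replicate, cut at about 0.56 in these data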
AddAB conf: confirmation screen: growth loss of phage-infected E. coli expressing H. pylori AddAB; shares compounds with AddAB inh; E. coli V3065 expressing H. pylori AddAB, T4 phage, OD; T4 phage with gene 2 nonsense mutations; inhibition, % at 11.9 µM; actives 64% (n = 880); AID 488942;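 active means mean inhibition above a set limit taken from the earlier primary screen, cut at about 13% in these data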;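 further: higher means less bacterial growth since AddAB block lets phage replicate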
RecBCD counter: reduces growth of phage-infected RecBCD+ E. coli, AddAB inhibitor counter-screen | shares compounds with AddAB inh | E. coli V66 + mutant T4 phage, OD growth | inhibition, % at 11.9 µM | actives 73% (n = 880) | AID 488955;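 active means mean inhibition above the mean of solvent-only control wells plus 3 SD, cut at about 4% in these data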;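 further: optical density read after an 18 h incubation at 37 °C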
bact viab count: counter-screen: bacterial growth inhibition; shares compounds with AddAB inh; bacterial viability, absorbance (AddAB counterscreen); inhibition, % at 11.9 µM; actives 35% (n = 880); in the data active means inhibition above about 25%
Active calls of the source: *; ? = inconclusive; nt = no result shown.

SMILES | phage Ecoli inh | Tat transport | AddAB inh | E coli growth-1 | E coli growth-2 | AddAB conf | RecBCD counter | bact viab count
CC(=O)NC(c1ccco1)c1ccc2cccnc2c1O (stereo not given) | nt | 7 | 4 | -1 | nt | nt | nt | nt
CCOC(=O)N/N=C\c1ccc([N+](=O)[O-])o1 | 6 | ? | 31* | 26* | nt | 98* | 13* | 29*
O=C(NN=Cc1ccsc1)c1ccccn1 | nt | nt | nt | nt | 0.688 | nt | nt | nt
Cc1ccccc1OCC(=O)NN=Cc1ccco1 | nt | nt | nt | nt | 0.638 | nt | nt | nt
CN(C)CCC=C1c2ccccc2Sc2ccc(Cl)cc21 | nt | nt | nt | nt | 0.607 | nt | nt | nt
CC(=O)c1cn(CC(=O)Nc2ccc(C)c(C)c2)c2ccccc12 | 3 | -8 | 2 | 4 | 0.71 | nt | nt | nt
Cc1nnc(NC(=O)c2ccc(N3CCCC3=O)cc2)s1 | 6 | -3 | nt | nt | 0.68 | nt | nt | nt
Cc1ccc(C=NNC(=O)C(=O)NN=Cc2ccc(C)o2)o1 | nt | nt | nt | nt | 0.701 | nt | nt | nt
Cc1ccc(-c2c(NC(=O)c3ccco3)oc3ccccc3c2=O)cc1 | -1 | -3 | 93* | 39* | 0.63 | -1 | 0 | -2
CCN1C(=O)C2C(c3ccc(OC)cc3)N3C(=O)CN(Cc4ccccc4)C(=O)[C@@]3(Cc3ccccc3)C2C1=O (stereo not given in full) | nt | nt | nt | nt | 0.695 | nt | nt | nt
COc1ccc(C=CS(=O)(=O)NCc2ccccc2)cc1OC | nt | nt | nt | nt | 0.67 | nt | nt | nt
COc1ccc(-c2nc(C(N)=O)c3[nH]c(=O)n(-c4ccccc4OC)c3n2)c(OC)c1 | -1 | 3 | 43* | 18* | 0.77 | -2 | -2 | -4
Cc1cc(C(=O)N2CCN(c3cc(Cl)ccc3C)CC2)on1 | 1 | -5 | 127* | -3 | 0.67 | 5 | 0 | -1
COc1cccc(C(=O)Nc2nnc(-c3cccs3)o2)c1 | 3 | 5 | 12* | -2 | 0.56 | 9 | 5.7* | 0
O=C(COC(=O)Cc1n[nH]c(=O)c2ccccc12)Nc1c(Cl)cccc1C(F)(F)F | 7 | -3 | 56* | 27* | 0.61 | -1 | 0 | -2
CCn1nnnc1SCC(=O)NCc1ccc2c(c1)OCO2 | 1 | -1 | 21* | 13* | 0.77 | -5 | -2 | -5
NC(COc1ccc(C(=O)O)cc1)=NO | nt | nt | nt | nt | 0.69 | nt | nt | nt
NC(=O)c1oc2ccccc2c1NC(=O)c1ccc(F)cc1 | 3 | -5 | -1 | 0 | 0.71 | nt | nt | nt
Oc1ccc(C[C@@H]2CNCCN2CCc2cc(C(F)(F)F)cc(C(F)(F)F)c2)cc1 | 3 | -3 | 0 | 0 | nt | nt | nt | nt
COc1ccc(NC(=O)c2ccc(Br)o2)cc1 | 4 | -18 | 5 | 2 | 0.66 | nt | nt | nt
O=[N+]([O-])c1ccc(/C=N/NS(=O)(=O)c2ccc(Cl)cc2)o1 | 8 | 5 | 96* | 22* | nt | 101* | 7.7* | 43*
O=C(Nc1cc(C(F)(F)F)ccc1-n1cncn1)c1ccc([N+](=O)[O-])o1 | 10 | 1 | 18* | 14* | 0.66 | 73* | 5.7* | 19
Cc1ccc(S(=O)(=O)N/N=C\c2ccc([N+](=O)[O-])o2)cc1C | 9 | 11 | 25* | 16* | nt | 100* | 9.5* | 41*
Cc1noc(NS(=O)(=O)c2ccc(N/C=C/C(=O)c3cccnc3)cc2)c1C | 2 | -1 | 13* | 8 | 0.66 | 0 | 3 | 1
C/C(=N\Nc1nc2ccccc2[nH]1)c1ccccn1 | 27* | -8 | 27* | 27* | nt | 25* | 14* | 9
SMILES | phage Ecoli inh | Tat transport | AddAB inh | E coli growth-1 | E coli growth-2 | AddAB conf | RecBCD counter | bact viab count
CC(C)Cc1cc(C(=O)NCCN2CCOCC2)no1 | 2 | -8 | 19* | 4 | 0.72 | -2 | 1 | -1
O=C(COC(=O)Cc1c[nH]c2ccccc12)Nc1c(Cl)cccc1C(F)(F)F | 0 | 5 | 3 | -3 | 0.67 | nt | nt | nt
Cc1cc(C(C)(C)C)cc(C)c1CC1=NCCN1 | 3 | -14 | 14* | 10.0* | 0.7 | 53* | 1 | 24
Cc1c(Br)c([N+](=O)[O-])nn1C(C)C(=O)NCc1ccco1 (stereo not given) | 2 | 8 | 17* | 6 | 0.64 | 17* | 3 | 12
O=c1[nH]c2ccccc2n1CCCOc1ccccc1 | 0 | 29 | 1 | -2 | 0.7 | nt | nt | nt
Cc1ccc(S(=O)(=O)N/N=C\c2ccc([N+](=O)[O-])o2)cc1 | 7 | -5 | 18* | 13* | nt | 102* | 9.5* | 54*
CCCCCC[N+](C)(C)CCSSCC[N+](C)(C)CCCCCC | 1 | 0 | 0 | 0 | 0.65 | nt | nt | nt
CCCCn1c(=O)[nH]c2ccccc21 | 2 | -7 | 14* | 7 | 0.69 | -3 | 0 | -3
Cc1ccc(/C=N/NS(=O)(=O)c2ccc([N+](=O)[O-])cc2)o1 | 3 | 3 | 3 | -2 | nt | nt | nt | nt
Cc1ccc(C2=NS(=O)(=O)N(C)C(C(=O)NCc3ccco3)=C2)cc1 | 3 | -10 | 26* | 6 | 0.72 | -2 | 1 | -1
COc1ccc(Br)cc1C=Nn1c(C)nnc1C | nt | nt | nt | nt | 0.719 | nt | nt | nt
O=C(c1cnn(-c2ccccc2)c1)c1cc(Br)ccc1O | 3 | -5 | 4 | 0 | 0.71 | nt | nt | nt
O=C(O)CC1c2ccccc2S(=O)(=O)N1C1CCCC1 (stereo not given) | nt | nt | nt | nt | 0.716 | nt | nt | nt
Cc1noc(C)c1S(=O)(=O)N(C)CC1Oc2c(NC(=O)NC3CCCCC3)cccc2C(=O)N(C(C)CO)CC1C (stereo not given) | nt | nt | nt | nt | 0.682 | nt | nt | nt
CCc1ccc(C(=O)/C=C/Nc2ccc(S(=O)(=O)Nc3onc(C)c3C)cc2)cc1 | 7 | 4 | 14* | 4 | 0.67 | -1 | 3 | 2
OC(CNCC1CCCO1)Cn1c2ccccc2c2ccccc21 (stereo not given) | 2 | -5 | 3 | -1 | 0.73 | nt | nt | nt
COC(=O)C1=C(C)N(CC2CC2)C(=O)NC1c1ccccc1 (stereo not given) | nt | nt | nt | nt | 0.667 | nt | nt | nt
Cc1cc(C)cc(NC(=O)c2ccc([N+](=O)[O-])o2)c1 | 10 | -5 | nt | nt | 0.56 | nt | nt | nt
C=CCn1c(Sc2ncc([N+](=O)[O-])s2)n[nH]c1=O | 9 | 10 | 17* | 3 | 0.45* | 99* | 12* | 21
COc1ccc(C2=NS(=O)(=O)N(C)C(C(=O)NCc3ccco3)=C2)cc1OC | 2 | -8 | -2 | -3 | 0.66 | nt | nt | nt
Cc1ccc(C=c2sc(=C(C#N)C(=O)N3CCCC3)n(Cc3ccco3)c2=O)s1 | nt | nt | nt | nt | 0.703 | nt | nt | nt
CCOCCCNC(=O)Cn1cc2c(n1)CCCC2 | 1 | 2 | 14* | 4 | 0.71 | -2 | 1 | -2
